# Source: PubChem (Broad Institute)
# C diff HTS: blocks growth of Clostridium difficile | Clostridium difficile clinical isolate growth, OD600, 24 h; hits give low values | growth activity, negative = inhibition, % at 16 µg/mL (by protocol) | 86,000 tested, 0.25% active;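 active means mean growth activity at or below -80% and every replicate also at or below -80%; inconclusive means mean at or below -80% but some replicate above -80%; inactive means mean growth activity above -80%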;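 further: 0% = DMSO wells and -100% = levofloxacin 16 µg/mL wells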
# Pf Dd2 inh: blocks growth of Plasmodium falciparum Dd2 parasites; P. falciparum Dd2 growth, SYBR Green, 72 h; hits give low values; activity change, % at 10 µM; 94,000 tested, 2.3% active; AID 1159554; in the data active means activity change below about -80%; inconclusive means no clear call, values can overlap the other calls
# T cruzi growth-1: T. cruzi proliferation inhibition. 77,000 tested, 5.9% active. T. cruzi beta-gal in NIH3T3, GalScreen luminescence, 90 h. inhibition, % at 8.34 µM. AID 624255;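 active means mean inhibition above about 93%, with at least 55% of replicates each passing it, limit read from the data, passing the limit was not always enough; inconclusive means only one of those two conditions holds; inactive means neither condition holds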
# T cruzi growth-2: inhibitors of T. cruzi proliferation | shares compounds with T cruzi growth-1 | T. cruzi beta-gal in NIH3T3, GalScreen luminescence, 90 h | inhibition, % at 8.35 µM | 5,600 tested, 72% active;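 active means mean replicate inhibition above about 95% and at least 55% of replicates individually reaching it, limit read from the data; inconclusive means only one of the two criteria is met; inactive means neither criterion is met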
# T cruzi growth-3: inhibitors of T. cruzi proliferation. shares compounds with T cruzi growth-1. 5,600 tested, 21% active. T. cruzi beta-gal in NIH3T3, GalScreen luminescence, 90 h. inhibition, % at 2.09 µM. AID 651740;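 active means mean inhibition above about 95%, with at least 55% of replicates also reaching it, limit read from the data; inconclusive means meets just one of the two conditions; inactive means meets neither condition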;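 further: plate controls were neutral control median for no effect and positive control median for full effect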
# NIH3T3 tox: kills mouse NIH/3T3 fibroblasts. shares compounds with T cruzi growth-1. NIH/3T3 viability, CellTiter-Glo ATP luminescence, 90 h. cytotoxicity (signal decrease), % at 8.35 µM. 5,600 tested, 14% active;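 active means mean signal decrease across replicates above about 35% based on untreated-well scatter, with enough replicates individually passing, limit read from the data; inconclusive means no rule stated though some were filed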;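 further: 0% = median of neutral control wells and 100% = median of positive control wells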
# NIH3T3 tox 2: cytotoxicity in mouse NIH/3T3 fibroblasts. shares compounds with T cruzi growth-1. AID 651744. 5,600 tested, 56% active. inhibition, % at 24.9 µM. NIH/3T3 viability, CellTiter-Glo ATP luminescence, 90 h;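 active means mean loss of cell viability signal at or above a set limit, and enough replicates individually reaching it; inconclusive means meets only the mean limit or only the replicate share; inactive means meets neither condition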;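 further: 0% = median of neutral control wells and 100% = median of positive control wells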
# * = called active by the depositor; ? = inconclusive; · = no result given. Hits are enriched below; roughly 6.7% of the tested compounds scored in any of these assays.
SMILES,C diff HTS,Pf Dd2 inh,T cruzi growth-1,T cruzi growth-2,T cruzi growth-3,NIH3T3 tox,NIH3T3 tox 2
C[C@@H]1CN([C@@H](C)CO)C(=O)Cc2cc(NS(=O)(=O)c3ccccc3)ccc2O[C@H]1CN(C)C,1,4,·,·,·,·,·
COc1ccc(NC(=O)Nc2ccc3c(c2)C(=O)N([C@@H](C)CO)C[C@@H](C)[C@@H](CN(C)Cc2ccc(Cl)c(Cl)c2)OCCCC[C@@H](C)O3)cc1,-1,-80*,126*,96*,114*,1,5
O=C(Nc1ccccc1)N1CCCCN2[C@H](CO)[C@H](c3ccc(C#Cc4cccnc4)cc3)[C@H]2C1,10,-42,44,·,·,·,·
C[C@H](CO)N1C[C@H](C)[C@H](CN(C)Cc2ccccn2)Oc2ncc(C#CCC3CCCC3)cc2C1=O,-11,-5,65,·,·,·,·
C[C@H]1CN([C@@H](C)CO)C(=O)c2cccc(NC(=O)c3cnccn3)c2O[C@H]1CN(C)C(=O)NC1CCCCC1,3,6,40,·,·,·,·
O=C(C[C@H]1CC[C@H]2[C@@H](COC[C@H](O)CN2S(=O)(=O)c2cccc(Cl)c2)O1)Nc1ccc(-c2ccccc2)cc1,2,-17,90,·,·,·,·
C[C@H](CO)N1C[C@H](C)[C@@H](CN(C)Cc2cccnc2)Oc2cc(-c3ccccc3)ccc2S1(=O)=O,-3,-45,84,·,·,·,·
C[C@@H]1CN([C@H](C)CO)S(=O)(=O)c2ccc(C#CC3CC3)cc2O[C@@H]1CN(C)Cc1ccc(F)cc1,8,-45,·,·,·,·,·
C[C@@H]1CN([C@H](C)CO)C(=O)c2cc(NS(C)(=O)=O)ccc2O[C@@H](C)CCCCO[C@H]1CN(C)Cc1ccccc1,0,21,58,·,·,·,·
C[C@H]1CCCCO[C@H](CN(C)C(=O)CCCN(C)C)[C@@H](C)CN([C@@H](C)CO)C(=O)c2cc(NC(=O)Nc3ccc(C(F)(F)F)cc3)ccc2O1,·,-38,35,·,·,·,·
O=C(Nc1cccc(F)c1)N1CCCCN2[C@H](CO)[C@@H](c3ccc(C#CC4CC4)cc3)[C@@H]2C1,61,-10,110*,106*,104*,23,104*
CN(C)C(=O)c1ccc(-c2ccc([C@H]3[C@@H](C#N)N(C(=O)C4CCCCC4)[C@H]3CO)cc2)cc1,-3,-39,?,7,29,23,27*
CCNC(=O)[C@H]1[C@H](CO)[C@H]2Cn3c(ccc(-c4ccccc4)c3=O)[C@H]2N1Cc1ccccc1,-1,-32,52,·,·,·,·
O=C(C[C@H]1C=C[C@H](NC(=O)c2ccccn2)[C@@H](CO)O1)NCc1cccc(F)c1,1,3,-26,·,·,·,·
CN1c2ccc(Br)cc2[C@@H]2[C@@H](CCN2S(=O)(=O)c2ccccc2)[C@@H]1CO,22,40,54,·,·,·,·
C[C@@H]1CN([C@@H](C)CO)C(=O)Cc2cc(NC(=O)Nc3ccc4c(c3)OCO4)ccc2O[C@H]1CN(C)C(=O)NC1CCCCC1,-2,-27,23,·,·,·,·
CCCC#Cc1ccc([C@H]2[C@H](CO)N3C(=O)CN(C(=O)Nc4cccc(F)c4)C[C@@H]23)cc1,3,4,·,·,·,·,·
COc1ccccc1NC(=O)N1CCCCN2[C@H](C1)[C@H](c1ccc(-c3cccc(F)c3)cc1)[C@@H]2CO,28,-4,90,·,·,·,·
Cc1ccc(S(=O)(=O)Nc2ccc3c(c2)C(=O)N([C@@H](C)CO)C[C@H](C)[C@@H](CN(C)C(=O)Cc2ccccc2)OCCCC[C@@H](C)O3)cc1,·,-74,?,106*,64,-28,-4
O=C(c1cccc(F)c1)N1CCCCN2[C@H](C1)[C@@H](c1ccc(/C=C/c3ccccc3)cc1)[C@@H]2CO,-6,-50,111*,92,83,54*,39*
N#C[C@@H]1[C@@H](c2ccc(C3=CCCCC3)cc2)[C@@H](CO)N1C(=O)NC1CCCC1,-7,-44,·,·,·,·,·
C[C@@H]1CN([C@H](C)CO)C(=O)c2cc(NC(=O)Nc3ccccc3)ccc2O[C@@H](C)CCCCO[C@@H]1CN(C)Cc1ccc2c(c1)OCO2,19,-84*,?,87,92,94*,103*
CCC(=O)N(C)C[C@@H]1Oc2cc(C#Cc3ccncc3)ccc2S(=O)(=O)N([C@@H](C)CO)C[C@H]1C,8,6,17,·,·,·,·
C[C@@H]1CCCCO[C@@H](CN(C)Cc2ccc(C(F)(F)F)cc2)[C@@H](C)CN([C@H](C)CO)C(=O)c2cc(NC(=O)Nc3cccc4ccccc34)ccc2O1,6,31,102*,104*,32,10,10
C[C@H](CO)N1C[C@H](C)[C@@H](CN(C)Cc2ccc(Cl)c(Cl)c2)Oc2ccc(NC(=O)Cc3ccccc3)cc2C1=O,4,-13,107,·,·,·,·
SMILES,C diff HTS,Pf Dd2 inh,T cruzi growth-1,T cruzi growth-2,T cruzi growth-3,NIH3T3 tox,NIH3T3 tox 2
C[C@H]1CCCCO[C@H](CN(C)C(=O)c2ccccc2)[C@@H](C)CN([C@@H](C)CO)C(=O)c2cc(NS(=O)(=O)c3cccs3)ccc2O1,8,-50,56,·,·,·,·
C[C@@H]1CCCCO[C@H](CN(C)C(=O)Cc2ccccc2)[C@H](C)CN([C@H](C)CO)C(=O)c2cc(NS(=O)(=O)c3ccccc3)ccc2O1,·,-72,·,·,·,·,·
O=C(Nc1ccccc1)N1CCCCN2[C@H](CO)[C@H](c3ccc(-c4ccccc4F)cc3)[C@@H]2C1,-1,15,101*,111*,60,-20,17
C[C@@H]1CCCCO[C@H](CN(C)C(=O)Nc2ccc(C(F)(F)F)cc2)[C@H](C)CN([C@H](C)CO)C(=O)c2cc(NC(=O)c3ccccc3)ccc2O1,13,-53,102*,110*,106*,-3,-11
N#Cc1ccc(-c2ccc3c(c2)[C@H]2[C@H](CCN2Cc2ccc4c(c2)OCO4)[C@H](CO)N3)cc1,-96*,-57,?,106*,69,-6,105*
CN1C(=O)c2cc(NC(=O)Nc3ccccc3F)ccc2OC[C@H]2O[C@H](CC(=O)O)CC[C@H]21,2,9,-5,·,·,·,·
C[C@H](CO)N1C[C@H](C)[C@H](CN(C)Cc2ccc(Oc3ccccc3)cc2)Oc2ccc(NC(=O)Nc3ccc4c(c3)OCO4)cc2C1=O,18,-3,110*,102*,7,-7,32*
C[C@@H]1CN([C@@H](C)CO)C(=O)c2cc(NC(=O)Nc3ccc4c(c3)OCO4)ccc2O[C@@H](C)CCCCO[C@H]1CN(C)C(=O)Cc1ccccc1,2,-6,-38,·,·,·,·
CCC(=O)N(C)C[C@H]1Oc2cc(C#CCN(C)C)ccc2S(=O)(=O)N([C@H](C)CO)C[C@@H]1C,1,7,102*,97*,91,-11,-1
